Screening data deposited in PubChem BioAssay by National Center for Advancing Translational Sciences (NCATS).
This excerpt belongs to a sample that is enriched for hits.
KDM5B inhibitor – inhibitors of human KDM5B histone demethylase | Q9UGL1 | KDM5B demethylase, FDH-coupled NADH fluorescence (FDH is formaldehyde dehydrogenase) | Potency, µM (top dose mostly 57.7 µM), most hits filed as inhibitors | actives 2.6% (n = 220,000); active = well fitted inhibition curve with a large enough effect; note: 0% is about no effect; nearly all actives have a fitted effect of over 70% in size
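KDM5BΔAP (200 nM final) in 50 mM HEPES pH 7.5, 0.01% Tween-20 was preincubated 10 min at RT with compound over a concentration range. Substrate mix (H3K4me3 12.5 µM, α-KG 25 µM, Fe²⁺, ascorbate, NAD⁺, FDH) was added, and NADH fluorescence change over 30 min gave dose-response curves.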
* = called active by the depositor; i = inactive. Potency is the fitted concentration of half-maximal effect.

SMILES	KDM5B inhibitor
Cc1cc2nc(SCC(=O)Nc3ccc4c(c3)OCO4)n(C)c(=O)c2[nH]1	i
COC(=O)CNC(=O)c1cc(-c2ccccc2OC)c2cccn2n1	i
C=CCCC(CN1CCCOCC1)Oc1ccc(-c2ccccc2)nn1 (stereo not given)	i
CCN(Cc1ccncc1)C(=O)c1cc(-c2cnn(CC)c2)nc2cc(C)ccc12	28.2µM*
Cc1nc2n(c(=O)c1Cc1ccccc1)CN(Cc1ccccn1)CN2c1ccc(F)cc1	i
COc1ccc(-c2ccnc3nc(CCC4CCCC4)nn23)cc1OC	12.6µM*
Cc1ncoc1C(=O)NC1CCc2nnc(C3CC3)n2CC1 (stereo not given)	i
O=C(O)C[C@@H]1CCN(C(=O)C2CCCCC2)C[C@@H]1CCN1CCC(C(=O)O)CC1	i
CN(C)C[C@@H]1CN(c2ncccn2)C[C@H]1NC(=O)c1ccc(Cl)s1	28.2µM*
Cc1cc(C)nc(SCc2ccc(-c3nc(C4CCOC4)no3)o2)n1 (stereo not given)	i
O=C(Nc1cccnc1)c1cnc2n1CCN(Cc1ccccc1)CC2	i
CCCCCCCCCCC(=O)N/N=C(/C)c1cccc(NC(=O)c2ccc(Cl)cc2Cl)c1	i
Cc1cc(C)c(/C=C/C(=O)c2cccnc2)cc1C	i
COc1ccc(C(=O)N[C@@H]2CCC[C@@H]2C(=O)NCCCN2CCOCC2)cn1	i
CC(C)Cn1cnc2c1c(=O)n(CC(=O)NC1CCCCCC1)c(=O)n2Cc1ccccc1	i
FC(F)(F)c1ccc(/C=N/Nc2ccc(Cl)c(Cl)c2)cc1	i
Nc1nccnc1C(=O)NCc1cccc(C(F)(F)F)c1	i
CSc1ccc(-c2ccc3c(c2)C(=O)N2CC[C@H](NC(=O)c4cccs4)[C@H]2C(=O)N3)cc1	25.1µM*
O=C1NCCCCCN(C(=O)c2ccncc2)[C@H]2CCC[C@@H]12	i
COCCN(C)C[C@@H]1CN(c2cc(C)c3ccc(SC)cc3n2)C[C@@H]1CO	28.2µM*
CC(C)CNC(=O)c1ccc2c(=O)n(CCc3ccccc3)c(SCC#N)nc2c1	i
CN(C)C[C@@H]1CN(c2ncccn2)C[C@H]1NC(=O)c1cc(F)ccc1Cl	31.6µM*
Cc1ccc(S(=O)(=O)N2CCCC(CNC(=O)c3cccs3)C2)cc1 (stereo not given)	i
Cc1cccc(-n2ncc3c(NNC(=O)C4CCCCC4)ncnc32)c1	i
Cc1ccccc1-c1nnc(SCC(=O)Nc2nnc(-c3ccccc3)o2)n1C	i
SMILES	KDM5B inhibitor
COc1ccc(NC(=O)CSc2nc(Cl)nc3nc[nH]c23)cc1OC	i
O=C(CCNC(=O)c1cccs1)Nc1cc(Cl)ccc1Cl	i
CN(C)c1ccc(NC(=O)c2ccc3c(c2)N(C)C2CCCCN2C3=O)cc1 (stereo not given)	i
O=C(NCCc1nc(-c2cccnc2)n[nH]1)C1NCCc2[nH]cnc21 (stereo not given)	7.94µM*
Cc1cccc(N2CCN(CC(=O)NC(=O)NCC(F)(F)F)CC2)c1	i
CN(C)CCNC(=O)c1cc(-c2ccccc2F)cc2c1OCCN2Cc1cccnc1	35.5µM*
CCCCCCn1nc(C(=O)OCC(=O)c2cc(C)n(C)c2C)c2ccccc2c1=O	i
COc1ccccc1CNC(=O)CN(c1ccccc1)S(=O)(=O)N(C)C	i
O=C(CN1Cc2nc(-c3cc4ccccc4o3)ccc2OCC1=O)N1CCCC1	28.2µM*
Cc1ccc(C(=O)N2CC(C(=O)NCCc3ccncc3)C3(CCOCC3)C2)cc1C (stereo not given)	i
COc1ccc(-c2noc(C(=O)N3CCCC3)c2[C@H](C)O)cc1	i
Cc1cc(-c2nc(C3CCOC3)no2)c2ccccc2n1 (stereo not given)	28.2µM*
COc1cc(C2=NOC(C(=O)Nc3ccc(OC(F)(F)F)cc3)C2)cc(OC)c1OC (stereo not given)	i
CN(C)c1cccc(C(=O)NC2CCN(c3cc(-c4ccccc4)[nH]n3)C2)c1 (stereo not given)	25.1µM*
Cc1ccc(C(=O)NCCn2ccn3nc(-c4ccc(F)cc4)cc3c2=O)cc1F	i
CN(C)c1ccc(C(=O)NC2CCCN(c3cc(-c4ccccc4)[nH]n3)C2)cc1 (stereo not given)	i
CC(=O)Nc1cccc(-c2csc(Nc3ccc(O)cc3C)n2)c1	i
CCn1c(C)ccc(C(=O)N[C@@H]2COCC[C@H]2Oc2ccccn2)c1=O	28.2µM*
CCc1cn[nH]c1C1CCCN(C(=O)c2cnn(-c3ccccc3OC)c2)C1 (stereo not given)	i
O=C1CN(C(=O)CCc2c[nH]c3ccccc23)CCN1	i
CCc1c(C)cc(C(=O)N[C@H]2CCOC[C@H]2C2CCOCC2)c(=O)n1C	25.1µM*
N#Cc1ccc(CN2CCCC3(COc4ccccc4C(=O)N3)C2)cc1 (stereo not given)	35.5µM*
COc1cccc(CN2Cc3nc(-c4cccc(NC(C)=O)c4)ccc3OCC2=O)c1	i
CC(C)c1ccc(CC(=O)N2CCCc3ncc(C(=O)NCc4ccccc4)cc32)cc1	i
COc1ccc(CN2CCNc3cc(Nc4cccnc4)ncc3C2)cc1O	i
SMILES	KDM5B inhibitor
COCC1CN(C(=O)c2cc(Cl)ccc2OC)CC12CCNCC2 (stereo not given)	i
CCC1CCCCN1C(=O)/C=C/c1ccc(Br)cc1 (stereo not given)	i
COc1ccc(C(=O)N[C@@H]2CN(c3ccncn3)C[C@H]2CN(C)C)cc1F	i
CN(C)S(=O)(=O)N(C)CC1COc2ccccc2O1 (stereo not given)	i
COc1ccc(C(=O)NC2CCCCC2)cc1C	i
O=C(N[C@H]1CCN2C(=O)c3ccc(Cl)cc3NC(=O)[C@H]12)c1cccs1	i
Cc1ocnc1C(=O)NC1CC(c2nnc(Cn3cccn3)n2C)C1 (stereo not given)	i
Cn1nc(C(=O)N2CCN(c3ccccc3)CC2)c2ccccc2c1=O	i
CC(=O)N1CCC(N2CC[C@@H](CO)N(C)c3ncccc3C2)CC1	35.5µM*
O=C(Cc1ccc(CO)cc1)N1CCOC(C(F)(F)F)C1 (stereo not given)	i
Nc1ccc2c(c1)C(=O)OC2	i
CCN1CC(CN(C)C(=O)c2nn(Cc3ccccc3)c(=O)c3ccccc23)Oc2ccccc21 (stereo not given)	i
COc1ccc(C(=O)N2CCC3(CC2)NCCc2c3[nH]c3ccccc23)c(OC)c1	i
COc1ccccc1CCNC(=O)c1sc(NC(C)C)nc1C	i
CC(Sc1nnc2ccccn12)C(=O)N1CCN(Cc2ccccc2)CC1 (stereo not given)	i
CS(=O)(=O)N1CCC(C2CCN(C(=O)COc3ccccc3)C2)CC1 (stereo not given)	i
Cc1nnc(-c2cc(-c3cccnc3)ccn2)n1C1CCCCC1	i
COCCCNc1cc(-c2cccc(C(F)(F)F)c2)nc2c(C)noc12	i
CC(c1ccon1)N(C)C(=O)c1cc(CN2CCC(Cc3ccccc3)CC2)on1 (stereo not given)	i
Cc1cccc(-c2cn[nH]c2C2CCN(C(=O)c3ccccc3OC(F)F)CC2)c1	i
N#Cc1cccc(Cn2c(CN3CCCCC3)nc3scc(-c4cccs4)c3c2=O)c1	i
CN1C(=O)c2cccn2CC1CNC(=O)COc1ccccc1 (stereo not given)	i
COCCN1CCC2(CCC1=O)CN(c1ccc(C#N)cn1)CCN2C (stereo not given)	28.2µM*
O=C(Nc1ccc(-c2nnc3n2CCCC3)cc1)C1CCCCC1	i
Fc1ccc(Cc2nc3nccc(-c4cccs4)n3n2)cc1	28.2µM*
Fc1cc(Nc2cnc3ccc(-n4ccnc4)nn23)cc(N2CCOCC2)c1	i
CN1CC(=O)N(C2CCCNCC2)Cc2c1ncnc2N1CCCCCC1 (stereo not given)	i
